# PubChem BioAssay AID2284356 (EPA ToxCast)
# Results filed as inconclusive are left out. The source made the active and inactive calls. How the source made its calls: active means hit-call score of the fitted dose curve at least 0.9, where 1 is the maximum; inconclusive means response in the unintended direction; inactive means score below 0.9.
# Biological target: zebrafish Estrogen Receptor (ER1), esr1 (gene 259252) (UniProt P57717)
# Experiment: ATG_zfER1_EcoTox2: Attagene TRANS-FACTORIAL EcoTox-2 HepG2 Assay for zebrafish Estrogen Receptor (ER1)
# Procedure: ATG_EcoTox2 is a cell-based, multiplexed assay created by modifying the existing Attagene TRANS-FACTORIAL system to include a panel of nuclear receptors from some or all the following species: human (Homo sapiens), african clawed frog (Xenopus laevis), rainbow trout (Oncorhynchus mykiss), japanese medaka (Oryzias latipes), and zebrafish (Danio rerio). The ECOTOX2-FACTORIAL format uses HepG2, a human liver cell line, with measurements taken at 24 hours after chemical dosing in a 24-well plate. ATG_zfER1_EcoTox2 is one of 29 assay components calculated in the ATG_EcoTox2 assay. It is designed to make measurements of mRNA induction, a form of inducible reporter, as detected with fluorescence intensity signals by Reverse transcription polymerase chain reaction (RT-PCR) and Capillary electrophoresis technology.The assay endpoint ATG_zfER1_EcoTox2 was analyzed in the positive analysis fitting direction relative to DMSO as the negative control and baseline of activity. Using a type of inducible reporter, measures of mRNA for gain-of-signal activity can be used to understand the reporter gene at the transcription factor-level as they relate to the gene ER. Furthermore, this assay endpoint can be referred to as a primary readout, because this assay has produced multiple assay endpoints where this one serves a reporter gene function. To generalize the intended target to other relatable targets, this assay endpoint is annotated to the nuclear receptor intended target family, where the subfamily is steroidal.
# Human liver HepG2 cells are transiently transfected with multiple reporter transcription units (MRTUs) in 6-well plates using FuGene 6 reagent (Roche; 3 ml FuGene/1 mg DNA). The MRTU constructs are regulated by a cis-regulating element (promoter). Each RTU expresses a GAL4-UAS that regulates the transcription of a nearby target reporter gene sequence. A major difference between the CIS and TRANS system is that in CIS activities of endogenous TFs are measured, whereas the TRANS assay evaluates changes in activities of exogenous, chimeric NR-Gal4 proteins. […] At the end of 24 hour incubation, total RNA was isolated using TriZol reagent (Invitrogen). The isolated RNA is then reverse-transcribed using oligo(dT) primer and Mo-MLV reverse transcriptase (Invitrogen) with DNAse I (Ambion) treatment for 30 min. The one-tenth of the produced cDNA was amplified by PCR using Taq DNA polymerase (Invitrogen) and two reporter sequence-specific primers. The PCR products were fluorescently labeled by primer extension with 6-arboxyfluorescein (6-FAM) 5'-labeled reporter sequence-specific primer (2 min at 95 C, 20 s at 68 C and 10 min at 72 C) and these products were digested with 5U of HpaI (New England Biolabs) for 2h at 37 C. The fragments were purified using Qiaquick PCR columns (Qiagen), analyzed on an ABI 3130xL genetic analyzer (Applied Biosystems) with peak positions identified by using a set of X-rhodamine (ROX)-labeled MapMarker1000 molecular weight standards (BioVentures). The raw capillary electrophoresis data was processed using Attagraph software (Attagene).
# zebrafish Estrogen Receptor (ER1), esr1 (gene 259252), sequence (P57717 whole entry, looked up): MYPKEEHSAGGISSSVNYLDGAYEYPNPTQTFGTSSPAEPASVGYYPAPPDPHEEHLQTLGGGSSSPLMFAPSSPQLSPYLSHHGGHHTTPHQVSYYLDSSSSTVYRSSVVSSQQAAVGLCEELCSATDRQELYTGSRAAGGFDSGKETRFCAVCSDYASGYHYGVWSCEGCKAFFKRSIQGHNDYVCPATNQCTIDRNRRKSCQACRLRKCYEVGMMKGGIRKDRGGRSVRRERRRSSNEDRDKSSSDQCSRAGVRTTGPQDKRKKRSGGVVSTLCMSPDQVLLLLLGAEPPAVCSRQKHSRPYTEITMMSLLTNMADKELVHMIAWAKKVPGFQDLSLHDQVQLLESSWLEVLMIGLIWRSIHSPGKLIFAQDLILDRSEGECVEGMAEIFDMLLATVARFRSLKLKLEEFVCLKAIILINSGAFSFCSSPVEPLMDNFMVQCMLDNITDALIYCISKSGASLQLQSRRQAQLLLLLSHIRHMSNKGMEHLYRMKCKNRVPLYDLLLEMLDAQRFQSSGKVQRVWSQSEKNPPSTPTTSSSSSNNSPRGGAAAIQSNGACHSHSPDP
row,Structure (SMILES),outcome
1,CC(C)(Oc1ccc(CCNC(=O)c2ccc(Cl)cc2)cc1)C(=O)O,inactive
2,C[C@@H]1C[C@H]2[C@@H]3CCC4=CC(=O)C=C[C@]4(C)[C@@]3(F)[C@@H](O)C[C@]2(C)[C@@]1(O)C(=O)COP(=O)(O)O,inactive
3,Cc1ccc(C)c(OCCCC(C)(C)C(=O)O)c1,inactive
4,CC(C)(Oc1ccc(C2CC2(Cl)Cl)cc1)C(=O)O (centres undefined),inactive
5,C=C(c1ccc(C(=O)O)cc1)c1cc2c(cc1C)C(C)(C)CCC2(C)C,inactive
6,CC(C)OC(=O)C(C)(C)Oc1ccc(C(=O)c2ccc(Cl)cc2)cc1,inactive
7,CC(C)(Oc1ccc(Cl)cc1)C(=O)O,inactive
8,CC(c1cc2ccccc2s1)N(O)C(N)=O (centres undefined),inactive
9,C[C@]12C=CC(=O)C=C1CC[C@@H]1[C@@H]2C(=O)C[C@@]2(C)[C@H]1CC[C@]2(O)C(=O)CO,inactive
